# Measurements: PubChem BioAssay AID1508601 (ICCB-Longwood Screening Facility, Harvard Medical School, 2020)
# Screen size: about 5,700 compounds; about 85 (1%) were called active. No stated cut-off is given here; in the data, active means p53-positive nuclei above about 36% (passing the limit was not always enough); inactive means the rest. Only a selection was taken, and actives are over-represented in it overall.
# Key:
# [1] = p53 stabilisation in HPV-positive human cells, imaging, p53-positive nuclei imaging, 24 h, 48 h (AID 1508601); conditions: 24/48 h
# [2] = target: Cellular tumor antigen p53 (Homo sapiens) (UniProt P04637); assay: as above; conditions: 24/48 h, stronger effect = higher value
# Sequence of Cellular tumor antigen p53 (Homo sapiens) (P04637 whole entry, looked up): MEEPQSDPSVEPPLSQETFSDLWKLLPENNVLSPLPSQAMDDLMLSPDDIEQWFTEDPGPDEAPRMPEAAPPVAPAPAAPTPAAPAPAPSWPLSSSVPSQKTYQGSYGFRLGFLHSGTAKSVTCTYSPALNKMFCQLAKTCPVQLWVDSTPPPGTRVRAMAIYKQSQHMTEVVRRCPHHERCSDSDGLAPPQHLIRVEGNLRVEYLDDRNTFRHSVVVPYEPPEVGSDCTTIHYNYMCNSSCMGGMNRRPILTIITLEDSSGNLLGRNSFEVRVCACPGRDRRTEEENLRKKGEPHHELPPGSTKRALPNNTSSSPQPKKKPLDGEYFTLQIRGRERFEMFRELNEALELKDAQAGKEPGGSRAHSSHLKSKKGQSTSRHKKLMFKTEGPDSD
# [3] = measured here: cell number at 24 h, Library stock concentration: 10 mM
# [4] = measured here: cell number at 48 h, Library stock concentration: 10 mM
# [5] = Library stock concentration: 10 mM
# [6] = measured here: p53 positive nuclei at 24 h, Library stock concentration: 10 mM
structure (smiles),measurement,setting,value
OCC1OC(n2cnc3c2NC=NCC3O)CC1O (centres undefined),"nuclei count, normalised","[1]; measured here: cell number at 24 h, Library stock concentration: 500 nM",123%
same,"nuclei count, normalised","[1]; measured here: cell number at 24 h, Library stock concentration: 1.5 uM",117%
same,"nuclei count, normalised","[1]; measured here: cell number at 24 h, Library stock concentration: 4.6 uM",116%
same,"nuclei count, normalised","[1]; measured here: cell number at 24 h, Library stock concentration: 13.7 uM",127%
same,"nuclei count, normalised","[1]; measured here: cell number at 24 h, Library stock concentration: 41 uM",122%
same,"nuclei count, normalised","[1]; measured here: cell number at 24 h, Library stock concentration: 123 uM",124%
same,"nuclei count, normalised","[1]; measured here: cell number at 24 h, Library stock concentration: 370 uM",121%
same,"nuclei count, normalised","[1]; measured here: cell number at 24 h, Library stock concentration: 1.111 mM",120%
same,"nuclei count, normalised","[1]; measured here: cell number at 24 h, Library stock concentration: 3.333 mM",122%
same,"nuclei count, normalised",[1]; [3],117%
same,"nuclei count, normalised","[1]; measured here: cell number at 48 h, Library stock concentration: 500 nM",119%
same,"nuclei count, normalised","[1]; measured here: cell number at 48 h, Library stock concentration: 1.5 uM",112%
same,"nuclei count, normalised","[1]; measured here: cell number at 48 h, Library stock concentration: 4.6 uM",114%
same,"nuclei count, normalised","[1]; measured here: cell number at 48 h, Library stock concentration: 13.7 uM",119%
same,"nuclei count, normalised","[1]; measured here: cell number at 48 h, Library stock concentration: 41 uM",118%
same,"nuclei count, normalised","[1]; measured here: cell number at 48 h, Library stock concentration: 123 uM",113%
same,"nuclei count, normalised","[1]; measured here: cell number at 48 h, Library stock concentration: 370 uM",117%
same,"nuclei count, normalised","[1]; measured here: cell number at 48 h, Library stock concentration: 1.111 mM",114%
same,"nuclei count, normalised","[1]; measured here: cell number at 48 h, Library stock concentration: 3.333 mM",113%
same,"nuclei count, normalised",[1]; [4],114%
same,"p53-positive nuclei, normalised",[2]; Library stock concentration: 500 nM,-0.173% (inactive)
same,"p53-positive nuclei, normalised",[2]; Library stock concentration: 1.5 uM,-0.175% (inactive)
same,"p53-positive nuclei, normalised",[2]; Library stock concentration: 4.6 uM,-0.091% (inactive)
same,"p53-positive nuclei, normalised",[2]; Library stock concentration: 13.7 uM,-0.0972% (inactive)
same,"p53-positive nuclei, normalised",[2]; Library stock concentration: 41 uM,0.0195% (inactive)
same,"p53-positive nuclei, normalised",[2]; Library stock concentration: 123 uM,0.029% (inactive)
same,"p53-positive nuclei, normalised",[2]; Library stock concentration: 370 uM,-0.058% (inactive)
same,"p53-positive nuclei, normalised",[2]; Library stock concentration: 1.111 mM,-0.0904% (inactive)
same,"p53-positive nuclei, normalised",[2]; Library stock concentration: 3.333 mM,-0.125% (inactive)
same,"p53-positive nuclei, normalised",[2]; [5],-0.0529% (inactive)
same,"p53-positive nuclei, normalised","[2]; measured here: p53 positive nuclei at 24 h, Library stock concentration: 500 nM",-0.0351%
same,"p53-positive nuclei, normalised","[2]; measured here: p53 positive nuclei at 24 h, Library stock concentration: 1.5 uM",-0.148%
same,"p53-positive nuclei, normalised","[2]; measured here: p53 positive nuclei at 24 h, Library stock concentration: 4.6 uM",-0.0281%
same,"p53-positive nuclei, normalised","[2]; measured here: p53 positive nuclei at 24 h, Library stock concentration: 13.7 uM",0.0187%
same,"p53-positive nuclei, normalised","[2]; measured here: p53 positive nuclei at 24 h, Library stock concentration: 41 uM",-0.0912%
same,"p53-positive nuclei, normalised","[2]; measured here: p53 positive nuclei at 24 h, Library stock concentration: 123 uM",-0.0944%
same,"p53-positive nuclei, normalised","[2]; measured here: p53 positive nuclei at 24 h, Library stock concentration: 370 uM",-0.0326%
same,"p53-positive nuclei, normalised","[2]; measured here: p53 positive nuclei at 24 h, Library stock concentration: 1.111 mM",-0.148%
same,"p53-positive nuclei, normalised","[2]; measured here: p53 positive nuclei at 24 h, Library stock concentration: 3.333 mM",-0.0881%
same,"p53-positive nuclei, normalised",[2]; [6],-0.148%
CC(C)CC(NC(=O)C(O)C(N)Cc1ccccc1)C(=O)O (centres undefined),"nuclei count, normalised","[1]; measured here: cell number at 24 h, Library stock concentration: 80 uM",115%
same,"nuclei count, normalised","[1]; measured here: cell number at 24 h, Library stock concentration: 400 uM",119%
same,"nuclei count, normalised","[1]; measured here: cell number at 24 h, Library stock concentration: 2 mM",104%
same,"nuclei count, normalised",[1]; [3],105%
same,"nuclei count, normalised","[1]; measured here: cell number at 48 h, Library stock concentration: 80 uM",111%
same,"nuclei count, normalised","[1]; measured here: cell number at 48 h, Library stock concentration: 400 uM",113%
same,"nuclei count, normalised","[1]; measured here: cell number at 48 h, Library stock concentration: 2 mM",108%
same,"nuclei count, normalised",[1]; [4],111%
same,"p53-positive nuclei, normalised",[2]; Library stock concentration: 80 uM,-0.159% (inactive)
same,"p53-positive nuclei, normalised",[2]; Library stock concentration: 400 uM,-0.07% (inactive)
same,"p53-positive nuclei, normalised",[2]; Library stock concentration: 2 mM,-0.0155% (inactive)
same,"p53-positive nuclei, normalised",[2]; [5],0.0117% (inactive)
same,"p53-positive nuclei, normalised","[2]; measured here: p53 positive nuclei at 24 h, Library stock concentration: 80 uM",-0.122%
same,"p53-positive nuclei, normalised","[2]; measured here: p53 positive nuclei at 24 h, Library stock concentration: 400 uM",0.00728%
same,"p53-positive nuclei, normalised","[2]; measured here: p53 positive nuclei at 24 h, Library stock concentration: 2 mM",-0.122%
same,"p53-positive nuclei, normalised",[2]; [6],0.0829%
CC(C)CC(NC(=O)C(Cc1ccccc1)NC(=O)c1cnccn1)B(O)O (centres undefined),"nuclei count, normalised","[1]; measured here: cell number at 24 h, Library stock concentration: 3.33 mM",47.9%
same,"nuclei count, normalised","[1]; measured here: cell number at 48 h, Library stock concentration: 3.33 mM",41.9%
same,"p53-positive nuclei, normalised",[2]; Library stock concentration: 3.33 mM,106% (active)
same,"p53-positive nuclei, normalised","[2]; measured here: p53 positive nuclei at 24 h, Library stock concentration: 3.33 mM",125%
CC(C)C[C@H](NC(=O)[C@@H](O)[C@H](N)Cc1ccccc1)C(=O)O,"nuclei count, normalised","[1]; measured here: cell number at 24 h, concentration not given here",97.2%
same,"nuclei count, normalised","[1]; measured here: cell number at 48 h, concentration not given here",105%
same,"p53-positive nuclei, normalised",[2]; concentration not given here,-0.0349% (inactive)
same,"p53-positive nuclei, normalised","[2]; measured here: p53 positive nuclei at 24 h, concentration not given here",-0.0296%
